Experimental data: PubChem BioAssay AID1117319 (Southern Research Institute, 2015)
Values joined by “and” are separate entries in the source; they are usually repeats but may differ in a detail not shown here. Equal values may be shown once. Hit rate of the full screen: of about 260,000 compounds, about 1,500 (0.58%) were called active. Another 5% or so got no clear call; they are omitted.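 How the source made its calls: active means inhibition above a set limit at one or more doses, reproduced on every date tested; inconclusive means results disagree between test dates, or hit never tested in dose response; inactive means the rest.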 These entries were drawn from the full list. Potency and affinity values are given separately.

These compounds were tested against Virion infectivity factor (Human immunodeficiency virus type 1 group M subtype B (isolate BH10)) + Virion infectivity factor (Human immunodeficiency virus type 1 group M subtype B (isolate BRU/LAI)) + Virion infectivity factor (Human immunodeficiency virus type 1 group M subtype B (isolate PCV12)) + Virion infectivity factor (Human immunodeficiency virus type 1 group M subtype B (isolate HXB2)) + DNA dC->dU-editing enzyme APOBEC-3G (Homo sapiens) (UniProt P69720+P69721+P69722+P69723+Q9HC16) (assay: HIV-1 Vif–A3G interaction blockers – biochemical, TR-FRET, GST-Vif 1-94, biotin-A3G peptide, dose response retest, primary screen (AID 1117319;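 further: Vif residues 1-94 fused to GST binding biotinylated APOBEC3G peptide 110-148; 0% = full assay without inhibitor and 100% = GST in place of GST-Vif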)). Settings: TR-FRET GST-Vif / biotin-A3G peptide binding; stronger effect = higher value.

inhibition, inactive:
COc1cc(NCc2ccccc2O)c2ncccc2c1 3.48%, COc1cc(NCCCCC(C)N)c2nccc(C)c2c1 (stereo unspecified) 9.33%, CCOC(=O)c1ccc(Oc2nc(N(C)C)nc(N3CCOCC3)n2)cc1 -15.9%, CN1CCN(c2nnc(-c3ccc(Cl)cc3)c3ccccc23)CC1 3.71%, Cc1ccc(C)c(/C=N/n2cc(-c3ccccc3)[nH]c2=S)c1 -9.36%, Cc1ccc(-c2cc(-c3ccc(Cl)cc3)c(C#N)c(N)n2)o1 24.5%, Cc1ccc(-c2cc(-c3ccc(C)o3)nc(N)c2C#N)cc1 27.2%, Cc1cc(-c2ccc(Cl)cc2)c(C#N)c(N)n1 -1.08%, Cc1ccc(-c2cc(-c3ccc(F)cc3)c(C#N)c(N)n2)o1 18.2%, Cc1ccc(CNC(=O)c2ccc(CN3CCOCC3)cc2)cc1 32.3%, Cc1[nH]c2ccccc2c1C(=O)NS(=O)(=O)Nc1ccc(Cl)cc1 12.1%, CN(C)S(=O)(=O)c1ccc(C(=O)Nc2nnc(-c3cccs3)o2)cc1 27.3%, O=C(Nc1ccc(N2CCN(C(=O)c3ccc(Cl)cc3)CC2)cc1)c1ccc(Br)o1 10.6% and 6.22%, COC(=O)c1c(NC(=O)Cc2cccs2)sc2c1CCCC2 29.5%, CCOC(=O)c1c(NC(=O)Cc2cccs2)sc2c1CCCC2 -5.96%, O=c1c2cc(N3CCOCC3)ccc2[nH]c(=S)n1CCN1CCCC1 12.5%, CCCCn1c(=S)[nH]c2ccc(N3CCOCC3)cc2c1=O -3.86%, O=c1c2cc(N3CCOCC3)ccc2[nH]c(=S)n1Cc1ccc(Cl)cc1 -2.52%, O=c1c2cc(N3CCOCC3)ccc2[nH]c(=S)n1Cc1ccccc1Cl -15.9%, CN(C)C(CNS(=O)(=O)c1ccc(F)cc1)c1cccnc1 (stereo unspecified) -1.58%, CN(C)S(=O)(=O)c1ccc(Cl)c(C(=O)NNC(=O)c2ccc3c(c2)OCO3)c1 -8.17%, Cc1ccsc1C(=O)NC(C)c1ccc2c(c1)OCO2 (stereo unspecified) 0.99%, CCSc1nnc(Nc2ccc(C)cc2)s1 1.17%, CC(C)C12CN3CC(C(C)C)(CN(C1)C3c1ccc3c(c1)OCO3)C2=O (stereo unspecified) 2.83%, Cc1ccc2oc(-c3ccc(NC(=O)c4ccncc4)cc3O)nc2c1 -2%, O=C(COC(=O)c1ccc(S(=O)(=O)C(F)F)cc1)Nc1cccnc1Cl 10.1%, Cc1cc(C)n2nc(SCC(=O)N3CCC(C(=O)O)CC3)nc2n1 0.2%, Cc1cccc(OCc2nnc(NC(=O)Cc3cccs3)s2)c1 -15.6%, Clc1ccccc1Oc1cnc2ccccc2n1 31.7%, COc1ccc(-c2oc3c(CC=C(C)C)c(O[C@@H]4O[C@H](CO)[C@@H](O)[C@H](O)[C@H]4O)cc(O)c3c(=O)c2O[C@@H]2O[C@@H](C)[C@H](O)[C@@H](O)[C@H]2O)cc1 0.27%, O=c1c(OC2OC(CO)C(O)C(O)C2O)c(-c2ccc(O)c(O)c2)oc2cc(O)cc(O)c12 (stereo unspecified) -4.71%, C[C@@H]1O[C@@H](OC[C@H]2O[C@@H](Oc3c(-c4ccc(O)c(O)c4)oc4cc(O)cc(O)c4c3=O)[C@H](O)[C@@H](O)[C@@H]2O)[C@H](O)[C@H](O)[C@H]1O -12%, O=c1c(O[C@@H]2O[C@H](CO)[C@@H](O)[C@H](O)[C@H]2O)c(-c2ccc(O)c(O)c2)oc2cc(O)cc(O)c12 -5.92%, CN(C)C(CNC(=O)CCc1c[nH]c2ccccc12)c1ccccc1 (stereo unspecified) 0.02%, O=C(COC(=O)C1CCN(S(=O)(=O)c2cccs2)CC1)Nc1ccccc1 -2.54%, CCN(Cc1ccccc1)C(=O)Cn1c(C(C)O)nc2ccccc21 (stereo unspecified) -14.7%, CC(=O)OC1C(OC(C)=O)C2C(C)CC3OC(=O)C(C)C3CC2(C)C1OC(C)=O (stereo unspecified) 1.67%, COc1ccc(C(OCC(O)CNCCc2ccc(S(N)(=O)=O)cc2)c2ccc(OC)cc2)cc1 (stereo unspecified) -0.36%, Cc1ccc(-n2c(CCC(=O)O)ccc2-c2cccs2)cc1 9.93%, CC(=O)c1ccc(-n2c(CCC(=O)O)ccc2-c2cccs2)cc1 7.93%, Cc1c(C(=O)Nc2ccccc2-c2ccccc2)cccc1[N+](=O)[O-] 22.9%, Cc1ccccc1CNC(=O)c1ccc(Cl)c([N+](=O)[O-])c1 3.74%, Cc1nn(C)cc1CNC(=O)c1cccc(Cl)c1 0.88%, COCC(C)OC(=O)c1c(N)n(-c2ccc(OC)c(OC)c2)c2nc3ccccc3nc12 (stereo unspecified) 7.95%, COc1cc(/C=C/C(=O)OCC(=O)Nc2ccc3c(c2)OCCO3)ccc1OCC#N -0.31%, N#CC1=C2C=Cc3ccccc3N2CCCC1=O 6.87%, COC(=O)C(C)Sc1nnc(Cc2cc(=O)[nH]c(=O)[nH]2)n1-c1ccc(OC)cc1 (stereo unspecified) 7.85%, Cc1ccc(C)c(-n2c(Cc3cc(=O)[nH]c(=O)[nH]3)nnc2SC(C)C)c1 71.3%, Cn1c(=O)c2c(nc(CN3CCN(C(=O)c4ccco4)CC3)n2Cc2cccc(Cl)c2)n(C)c1=O 7.79%, COc1ccccc1OCC(=O)N1CCCC(Nc2cccc(F)c2)C1 (stereo unspecified) -1.81%, COCC(=O)n1nc(-c2ccccc2)nc1NCc1ccc(N(C)C)cc1 -5.23%, Cc1cc(C)n(CC(=O)N2CCc3ccccc32)c(=O)c1C#N -19.3%, O=C1OC2(c3ccccc31)c1ccccc1-c1ccccc12 -7.13%, Cc1cc(O)ccc1C1(c2ccc(O)cc2C)OC(=O)c2ccccc21 -0.95%, Cc1cccc(NC(=O)CN2CCN(C(=O)c3oc4c(Cl)cccc4c3C)CC2)c1C -10%, Cc1cccc(Nc2nc(N)c([N+](=O)[O-])c(N3CC(C)OC(C)C3)n2)c1 (stereo unspecified) -1.71%
